Counter-ions that a name gives are not always drawn.
System: RIVA
Experiment: growth inhibition by drug alone (1 - RLU/untreated control) (fraction); higher = stronger inhibition
Details: 100 nM; time (day): 4; 177Lu-lilotomab satetraxetan 0 ug/ml
Procedure, shortened: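 A radiolabelled anti-CD37 antibody conjugate (~600 MBq/mg) was applied for 18 h at 0.5 µg/ml to RIVA and 1 µg/ml to U-2932 cells, with untreated cells run alongside. All cells were washed and seeded at 3,000 cells/well onto library-printed plates at 10/100 nM (RIVA) or 10/1,000 nM (U-2932). Growth inhibition was based on RealTime-Glo luminescence compared with untreated no-drug wells. Daily reads began on day 3 after 1 h at 37°C, with each value being 1 − RLU/mean of the 48 such wells on that plate.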

Structure (SMILES)	growth inhibition by drug alone
CNCc1ccc(-c2[nH]c3cc(F)cc4c3c2CCNC4=O)cc1	-0.0204
O=C(O)c1ccc(-c2c[nH]c3ncc(-c4ccccc4)cc23)cc1C1CCCC1	-0.371
CC(=O)c1c(C)c2cnc(Nc3ccc(N4CCNCC4)cn3)nc2n(C2CCCC2)c1=O	-0.13
CCN(CC)CCCCNc1ncc2cc(-c3cc(OC)cc(OC)c3)c(NC(=O)NC(C)(C)C)nc2n1	-0.38
CCC(C)(C)C(=O)O[C@H]1C[C@@H](C)C=C2C=C[C@H](C)[C@H](CC[C@@H]3C[C@@H](O)CC(=O)O3)[C@H]21 [Simvastatin (Zocor)]	-0.0809
CC[C@H](Nc1ncnc2[nH]cnc12)c1nc2cccc(F)c2c(=O)n1-c1ccccc1	0.204
CC(C=CC(=O)NO)=CC(C)C(=O)c1ccc(N(C)C)cc1 (stereo not drawn) [Trichostatin A (TSA)]	0.317
COc1ccc2c3n(c(=NC(=O)c4cccnc4)nc2c1OC)CCN3	0.0435
NC(=O)c1ccc(-c2nc(-c3ccccn3)c(-c3ccc4c(c3)OCO4)[nH]2)cc1	-0.199
CNC(=O)c1cc(Oc2ccc(NC(=O)Nc3ccc(Cl)c(C(F)(F)F)c3)c(F)c2)ccn1 [Regorafenib (BAY 73-4506)]	0.262
Cc1cnc(Nc2ccc(OCCN3CCCC3)cc2)nc1Nc1cccc(S(=O)(=O)NC(C)(C)C)c1	-0.438
CCOc1ccc(Nc2nc(-c3c(C)nc4ccccn34)cs2)cc1	0.948
CC(C)C[C@H](NC(=O)[C@H](Cc1ccccc1)NC(=O)c1cnccn1)B(O)O [Bortezomib (Velcade)]	0.978
O=C1CN2Cc3c(ccc(Cl)c3Cl)N=C2N1 [Anagrelide]	0.019
Cc1cc(Nc2cc(N3CCN(C)CC3)nc(/C=C/c3ccccc3)n2)n[nH]1	-0.347
CCc1cc(Nc2nccc(-c3c(-c4ccc(OC)c(C(=O)Nc5c(F)cccc5F)c4)nc4ccccn34)n2)c(OC)cc1N1CCC(N2CCN(S(C)(=O)=O)CC2)CC1	0.0778
O=C1CN2Cc3c(ccc(Cl)c3Cl)N=C2N1 [Anagrelide hydrochloride]	0.214
O=C(NCCCNc1nc(Nc2cccc(NC(=O)N3CCCC3)c2)ncc1I)c1cccs1	0.317
CCC[C@H](NC(=O)/C(C#N)=C/c1cccc(Br)n1)c1ccccc1	-0.31

Structure (SMILES)	growth inhibition by drug alone
COc1cc2nc(N3CCCN(C)CC3)nc(NC3CCN(Cc4ccccc4)CC3)c2cc1OC	0.192
C#Cc1cccc(Nc2ncnc3cc(OCCOC)c(OCCOC)cc23)c1 [Erlotinib HCl]	0.642
CN(C)c1ccccc1CN1CCCN(Cc2ccccc2N(C)C)C1c1ccncc1	-0.0882
COc1cc2c(NC3CCN(C)CC3)nc(N3CCCN(C)CC3)nc2cc1OCCCN(C)C	-0.503
COc1ccc(COc2cc3oc(=O)c4cc(C(C)O)ccc4c3cc2OC)cc1 (stereo not drawn) [Palomid 529]	-0.0625
CO[C@@H](C(=O)N1Cc2[nH]nc(NC(=O)c3ccc(N4CCN(C)CC4)cc3)c2C1)c1ccccc1	0.0638
Cn1cc(C2=C(c3ccc(Cl)cc3Cl)C(=O)NC2=O)c2ccccc21	-0.393
CCc1ccc(CCOc2ccc(CC3SC(=O)NC3=O)cc2)nc1 (stereo not drawn) [Pioglitazone (Actos)]	-0.381
O=C(O)C1(C(=O)O)CCC1.[NH2-].[NH2-].[Pt+2] [Carboplatin]	-0.164
CS(=O)(=O)c1ccc(C(=O)Nc2ccc(Cl)c(-c3ccccn3)c2)c(Cl)c1 [Vismodegib (GDC-0449)]	-0.16
OCCn1cc(-c2ccc3c(c2)CC/C3=N\O)c(-c2ccncc2)n1	-0.208
CC[C@@H]1C(=O)N(C)c2cnc(Nc3ccc(C(=O)NC4CCN(C)CC4)cc3OC)nc2N1C1CCCC1	0.955
CC[C@]1(O)C[C@H]2CN(CCc3c([nH]c4ccccc34)[C@@](C(=O)OC)(c3cc4c(cc3OC)N(C=O)[C@H]3[C@@](O)(C(=O)OC)[C@H](OC(C)=O)[C@]5(CC)C=CCN6CC[C@]43[C@@H]65)C2)C1 [Vincristine]	0.955
CC(C)(C)c1ccc(S(=O)(=O)/C=C/C#N)cc1	-0.063
Cc1cn(-c2cc(NC(=O)c3ccc(C)c(Nc4nccc(-c5cccnc5)n4)c3)cc(C(F)(F)F)c2)cn1 [Nilotinib (AMN-107)]	-0.118
CC(C)(C#N)c1cc(Cn2cncn2)cc(C(C)(C)C#N)c1 [Anastrozole]	-0.0262
C=CCn1c(=O)c2cnc(Nc3ccc(N4CCN(C)CC4)cc3)nc2n1-c1cccc(C(C)(C)O)n1	-0.354
Cn1cnc(N)c2ncnc1-2 [3-Methyladenine]	-0.249
CCc1c2c(nc3ccc(OC(=O)N4CCC(N5CCCCC5)CC4)cc13)-c1cc3c(c(=O)n1C2)COC(=O)[C@]3(O)CC [Irinotecan HCl Trihydrate (Campto)]	-0.163

From the supplement of paper PMC6897291
